Reference: PubChem BioAssay (NCATS)
A number with no mark means an inactive call. Calls of active or inactive are those of the source. The call rests on the fitted dose curve; in most records, active means well fitted curve in the direction sought with a large enough effect; inactive means no such curve, though single readings can be large or run the other way.

These molecules were tested against Alpha-galactosidase (Coffea arabica) (UniProt Q42656) (assay: Counterscreen for Glucocerebrosidase Inhibitors: qHTS Assay for Coffee Bean alpha-Galactosidase at pH 5.9 (AID 998;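 further: plate controls were uninhibited enzyme for no effect and no-enzyme basal signal for full effect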)). Settings: coffee bean alpha-galactosidase enzyme assay; series mostly up to 76.9 µM; activity, negative = inhibition: at the top concentration.
Summary of the method: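 Compounds were titrated from 0.7 nM to 77 uM against green coffee bean alpha-galactosidase (2 nM) using 80 uM fluorogenic 4-methylumbelliferyl substrate. After 20 min at room temperature, reactions were stopped at pH 10 and read by fluorescence.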

Sequence of Alpha-galactosidase (Coffea arabica) (Q42656 whole entry, looked up): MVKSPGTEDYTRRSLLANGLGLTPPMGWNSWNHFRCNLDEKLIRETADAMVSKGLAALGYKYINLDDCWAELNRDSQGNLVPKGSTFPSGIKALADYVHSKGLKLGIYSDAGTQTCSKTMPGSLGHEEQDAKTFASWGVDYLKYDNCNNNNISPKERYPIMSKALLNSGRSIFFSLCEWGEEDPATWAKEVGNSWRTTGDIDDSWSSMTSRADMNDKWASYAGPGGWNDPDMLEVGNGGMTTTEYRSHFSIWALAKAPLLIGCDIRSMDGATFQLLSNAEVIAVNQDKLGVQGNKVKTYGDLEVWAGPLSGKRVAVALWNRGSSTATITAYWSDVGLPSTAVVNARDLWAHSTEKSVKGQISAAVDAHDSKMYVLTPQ

Row | SMILES | activity, negative = inhibition [%] | outcome
1 | OCCN1CCN(CCCN2c3ccccc3Sc3ccc(Cl)cc32)CC1 | 0.319 | 
2 | Clc1ccc2c(c1)C(N1CCNCC1)=Nc1ccccc1O2 | -1.41 | 
3 | CN(C)CCCN1c2ccccc2Sc2ccc(Cl)cc21 | -4.62 | 
4 | Cn1cnc([N+](=O)[O-])c1Sc1ncnc2nc[nH]c12 | -0.0624 | 
5 | CCN(CC)C(=S)SSC(=S)N(CC)CC | -1.92 | 
6 | CCC1(c2ccccc2)C(=O)NCNC1=O | -2.69 | 
7 | NC(=O)NO | 2.38 | 
8 | NS(=O)(=O)Cc1noc2ccccc12 | 2.45 | 
9 | CC(=O)Nc1nnc(S(N)(=O)=O)s1 | 1.75 | 
10 | CN(C)CCC=C1c2ccccc2C=Cc2ccccc21 | -4.3 | 
11 | CCOC(=O)c1ncn2c1CN(C)C(=O)c1cc(F)ccc1-2 | -0.989 | 
12 | O=C(C1CCCCC1)N1CC(=O)N2CCc3ccccc3C2C1 (stereo not given) | 0.743 | 
13 | Cc1[nH]c(=O)c(C#N)cc1-c1ccncc1 | 3.68 | 
14 | CN(C)CC/C=C1\c2ccccc2COc2ccccc21 | 1.05 | 
15 | CC(C)NCC(O)COc1cccc2[nH]ccc12 (stereo not given) | 0.239 | 
16 | CN1CCN(CCCN2c3ccccc3Sc3ccc(Cl)cc32)CC1 | -2.65 | 
17 | CC(=O)CCCCn1c(=O)c2c(ncn2C)n(C)c1=O | 1.26 | 
18 | CC(C)(C)NC(=O)[C@H]1CC[C@H]2[C@@H]3CC[C@H]4NC(=O)C=C[C@]4(C)[C@H]3CC[C@]12C | -0.442 | 

Row | SMILES | activity, negative = inhibition [%] | outcome
19 | Cc1oncc1C(=O)Nc1ccc(C(F)(F)F)cc1 | -1.38 | 
20 | CCCN(CCC)CCc1cccc2c1CC(=O)N2 | -1.02 | 
21 | Nc1ncn([C@@H]2O[C@H](CO)[C@@H](O)[C@H]2O)c(=O)n1 | -2.25 | 
22 | CC(C)[N+](C)(CCOC(=O)C1c2ccccc2Oc2ccccc21)C(C)C | -0.451 | 
23 | Cc1cn([C@H]2C=C[C@@H](CO)O2)c(=O)[nH]c1=O | 2.02 | 
24 | COC(=O)[C@H]1[C@H]2C[C@@H]3c4[nH]c5cc(OC)ccc5c4CCN3C[C@H]2C[C@@H](OC(=O)c2cc(OC)c(OC)c(OC)c2)[C@@H]1OC | -7.19 | 
25 | O=C(CCCN1CCC(O)(c2ccc(Cl)cc2)CC1)c1ccc(F)cc1 | -2.56 | 
26 | CC1=NS(=O)(=O)c2cc(Cl)ccc2N1 | -2.12 | 
27 | CNCCCC1c2ccccc2C=Cc2ccccc21 | -2.52 | 
28 | Cc1cn[nH]c1 | -0.991 | 
29 | Cn1ccc2cc3c(cc21)CCN3C(=O)Nc1cccnc1 | -2.52 | 
30 | Nc1nnc(-c2cccc(Cl)c2Cl)c(N)n1 | 5.29 | 
31 | CN1CCN(CCCN2c3ccccc3Sc3ccc(C(F)(F)F)cc32)CC1 | -3.08 | 
32 | CCCC(CCC)C(=O)O | -1.59 | 
33 | N[C@@H]1CONC1=O |  | inactive
34 | Fc1ccc([C@@H]2CCNC[C@H]2COc2ccc3c(c2)OCO3)cc1 | -3.4 | 
35 | CN(C)CCCN1c2ccccc2CCc2ccc(Cl)cc21 | -2.77 | 
